Data on five compounds can be found in PubChem BioAssay (EPA / NIEHS).

One may read the AC50 as the midpoint of the concentration-response curve, whichever way the signal moves.

Inconclusive results are not listed. Activity calls are given as the source filed them. Rule for the calls, unless noted: active = hit-call score of the fitted dose curve at least 0.9, where 1 is the maximum; inconclusive = response in the unintended direction; inactive = score below 0.9.

Assay [1] can be described thus: CEETOX_H295R_MTT_cell_viability: Viability Assessment in the CeeTox HT-H295R MTT Assay (AID 2283718; active = hit-call score of the fitted dose curve at least 0.9, where 1 is the maximum; inactive = score below 0.9). A digest of the protocol: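 MTT reduction (0.5 mg/ml, 4 h at 37 C; absorbance at 570 and 650 nm) gave viability as background-corrected percent change versus controls. H295R cells had 48 h forskolin (10 uM) prestimulation, then 48 h chemical exposure at 0.1% DMSO.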

For assay [2], the target named is human Retinoic Acid Receptor gamma (RARg), RARG (gene 5916) (UniProt P13631). The experiment in a line: ATG_RARg_TRANS: Attagene TRANS-FACTORIAL HepG2 Assay for human Retinoic Acid Receptor gamma (RARg) (AID 2283009). A digest of the protocol:
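Transactivation of exogenous RARg-Gal4 fusion measured as reporter transcript induction after 24 h in transfected HepG2 cells. RNA reverse-transcribed, amplified, fluorescently labeled and resolved by capillary electrophoresis; increase relative to DMSO.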

Assay [3] addresses human CYP2D6, CYP2D6 (gene 1565) (UniProt P10635). The assay is described as follows: NVS_ADME_hCYP2D6: NovaScreen (NVS) CYP450-related Enzyme Activity (ADME) Assay for human CYP2D6 (AID 2283107). A digest of the protocol:
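Compounds were first tested in duplicate at 10 uM against recombinant enzyme produced in insect cells, with substrate turnover measured by fluorescence after 1 hour. Decreased signal, referenced to acetonitrile vehicle, was taken as reduced enzyme activity. Active chemicals went on to concentration-response testing.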

In assay [4] the target is human Esterase Plasma (ES), BCHE (gene 590) (UniProt P06276). The experiment in a line: NVS_ENZ_hES: NovaScreen (NVS) Enzymatic Assay for human Esterase Plasma (ES) (AID 2283157). Summed up:
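Primary single-concentration screen at 25 uM in duplicate, then concentration-response to a 50 uM top dose. Human plasma esterase activity detected colorimetrically after 0.25 h incubation, with DMSO as baseline.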

The target in assay [5] is Muscarinic acetylcholine receptor M2 (Homo sapiens) (UniProt P08172). The assay is described as follows: NVS_GPCR_hM2: NovaScreen (NVS) G Protein-Coupled Receptor Assay for human Muscarinic, M2 Receptor (AID 2283273). A digest of the protocol: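 CHO-expressed human M2 receptor preparation, competitive displacement of a radioligand read by filter-based scintillation counting after 1 h. Single 25 uM duplicate screen, then concentration-response follow-up of actives; DMSO baseline.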
Sequence of Muscarinic acetylcholine receptor M2 (Homo sapiens) (P08172 whole entry, looked up): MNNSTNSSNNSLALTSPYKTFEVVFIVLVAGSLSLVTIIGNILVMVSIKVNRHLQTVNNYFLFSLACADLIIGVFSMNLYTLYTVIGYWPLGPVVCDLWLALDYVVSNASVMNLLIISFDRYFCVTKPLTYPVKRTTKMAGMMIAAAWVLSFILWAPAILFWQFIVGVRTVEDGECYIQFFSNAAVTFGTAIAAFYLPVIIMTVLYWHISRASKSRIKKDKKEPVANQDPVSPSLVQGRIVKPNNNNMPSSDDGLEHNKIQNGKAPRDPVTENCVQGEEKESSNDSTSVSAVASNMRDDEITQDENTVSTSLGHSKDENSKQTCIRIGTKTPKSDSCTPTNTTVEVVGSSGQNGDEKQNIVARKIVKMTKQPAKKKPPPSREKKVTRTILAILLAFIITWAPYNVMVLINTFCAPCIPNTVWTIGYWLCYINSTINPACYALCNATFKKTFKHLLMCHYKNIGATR

Assay [6] deals with human Neurokinin, NK2 Receptor, TACR2 (gene 6865) (UniProt P21452). The assay is described as follows: NVS_GPCR_hNK2: NovaScreen (NVS) G Protein-Coupled Receptor Assay for human Neurokinin, NK2 Receptor (AID 2283278).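 Note: actives reduce bound radioligand signal relative to DMSO baseline.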 A digest of the protocol: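 CHO-derived membrane protein, radioligand displacement, filter scintillation read at 4 h post-dose. Single-point 25 uM in duplicate, then concentration series for actives; DMSO as negative control.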
Sequence of human Neurokinin, NK2 Receptor, TACR2 (gene 6865) (P21452 whole entry, looked up): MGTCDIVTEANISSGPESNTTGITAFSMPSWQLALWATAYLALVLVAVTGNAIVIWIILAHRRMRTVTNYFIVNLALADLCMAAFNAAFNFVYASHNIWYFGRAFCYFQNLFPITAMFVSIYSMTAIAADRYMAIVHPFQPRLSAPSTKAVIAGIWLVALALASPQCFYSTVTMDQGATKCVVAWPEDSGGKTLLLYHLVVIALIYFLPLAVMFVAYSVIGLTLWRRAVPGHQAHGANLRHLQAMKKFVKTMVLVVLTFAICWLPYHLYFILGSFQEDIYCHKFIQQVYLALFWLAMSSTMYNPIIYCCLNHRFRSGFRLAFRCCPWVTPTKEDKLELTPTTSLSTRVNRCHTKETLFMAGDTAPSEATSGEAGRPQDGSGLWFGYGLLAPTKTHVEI

Assay [7] has as its target human Opioid Receptor Mu (Opiate Mu), OPRM1 (gene 4988) (UniProt P35372). The experiment in a line: NVS_GPCR_hOpiate_mu: NovaScreen (NVS) G Protein-Coupled Receptor Assay for human Opioid Receptor Mu (Opiate Mu) (AID 2283290).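 Note: hits lower bound tracer signal versus DMSO meaning displacement of the ligand.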 Summed up:
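Cell-free radioligand binding to membranes from CHO cells expressing the receptor; bound tracer measured by filter-based scintillation counting 2.5 hours after dosing. Loss of signal versus DMSO baseline reflects displacement; primary screen at 25 uM in duplicate, actives followed up in concentration series.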

In assay [8] the target is rat Adrenergic Receptor, Alpha 2 (Adra2), Non-selective Binding, Adra2a (gene 25083) (UniProt P22909). The assay is described as follows: NVS_GPCR_rAdra2_NonSelective: NovaScreen (NVS) G Protein-Coupled Receptor Assay for rat Adrenergic Receptor, Alpha 2 (Adra2), Non-selective Binding (AID 2283299). Summed up:
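Filter-based scintillation counting of radioligand binding to rat cortical membrane receptors, measured 1.25 hours post-dosing; loss of signal versus DMSO indicates displacement. Initial single-concentration duplicate at 25 uM, then concentration series.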

Assay [9] deals with Sodium channel protein type 1 subunit alpha (Rattus norvegicus) (UniProt P04774). The experiment in a line: NVS_IC_rNaCh_site2: NovaScreen (NVS) Ion Channel Assay for rat Sodium Channel, Site 2 (NaCh) (AID 2283322).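 Note: hit means loss of radioligand binding signal relative to DMSO so AC50 marks displacement.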 Summed up: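 Initial duplicate single-point testing at 25 uM, followed by concentration-response runs for actives. Binding of radioligand to rat forebrain membranes quantified after 1 h via filter-based radiodetection.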

Assay [10] in a line: NVS_IC_rCaBTZCHL: NovaScreen (NVS) Ion Channel Assay for Calcium Channel, Type L, Benzothiazepine Site (CaBTZCHL) (AID 2283337). Summed up: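 Rat cortical membrane preparation incubated 1.5 h with compound and benzothiazepine-site radioligand; loss of filter-bound counts versus DMSO marks displacement. Initial duplicate testing at 25 uM, actives followed up in concentration series.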

In assay [11] the target is chimpanzee Androgen Receptor (AR), AR (gene 747460) (UniProt O97775). The experiment in a line: NVS_NR_cAR: NovaScreen (NVS) Nuclear Receptor Binding Assay for chimpanzee Androgen Receptor (AR) (AID 2283346).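 Note: radioligand displacement from AR measured by scintillation counting in a cell-free assay.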 Summed up: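 Cell-free competition binding with insect-cell (Sf9/Sf21) extracted chimpanzee AR; scintillation signal from lysate at 72 h. Screened in duplicate at 25 uM, then concentration-response for actives; fitting relative to DMSO.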
Sequence of chimpanzee Androgen Receptor (AR), AR (gene 747460) (O97775 whole entry, looked up): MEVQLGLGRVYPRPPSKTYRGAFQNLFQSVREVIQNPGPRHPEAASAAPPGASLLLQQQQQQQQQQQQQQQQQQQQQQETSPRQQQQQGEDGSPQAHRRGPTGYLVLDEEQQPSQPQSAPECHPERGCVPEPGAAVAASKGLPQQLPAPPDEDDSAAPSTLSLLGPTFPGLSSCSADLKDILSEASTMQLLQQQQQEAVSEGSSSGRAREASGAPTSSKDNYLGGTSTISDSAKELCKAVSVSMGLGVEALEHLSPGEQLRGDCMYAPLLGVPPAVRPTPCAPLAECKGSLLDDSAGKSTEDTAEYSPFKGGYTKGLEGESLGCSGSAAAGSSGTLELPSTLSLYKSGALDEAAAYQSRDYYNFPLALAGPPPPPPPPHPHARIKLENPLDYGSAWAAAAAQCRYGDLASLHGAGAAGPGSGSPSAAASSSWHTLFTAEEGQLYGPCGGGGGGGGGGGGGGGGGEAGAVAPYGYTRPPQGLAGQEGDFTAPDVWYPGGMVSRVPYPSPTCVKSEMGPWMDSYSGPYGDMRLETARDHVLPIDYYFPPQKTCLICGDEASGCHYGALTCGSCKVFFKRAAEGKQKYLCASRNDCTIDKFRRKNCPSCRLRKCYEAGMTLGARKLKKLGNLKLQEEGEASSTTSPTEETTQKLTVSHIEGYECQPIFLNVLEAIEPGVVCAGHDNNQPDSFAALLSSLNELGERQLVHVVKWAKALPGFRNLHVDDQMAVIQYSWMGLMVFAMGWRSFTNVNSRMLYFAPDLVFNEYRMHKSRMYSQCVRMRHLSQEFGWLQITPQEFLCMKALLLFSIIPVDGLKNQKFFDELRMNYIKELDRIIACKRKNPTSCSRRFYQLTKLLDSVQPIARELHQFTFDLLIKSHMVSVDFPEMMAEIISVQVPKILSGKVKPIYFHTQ

Assay [12] has as its target guinea pig Sigma Receptor, Non-selective Binding, SIGMAR1 (gene 100135589) (UniProt Q60492). The experiment in a line: NVS_OR_gSIGMA_NonSelective: NovaScreen (NVS) Nuclear Receptor Binding Assay for guinea pig Sigma Receptor, Non-selective Binding (AID 2283367). A digest of the protocol: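 Guinea pig brain membrane sigma sites were labelled with a radioligand, and bound radioactivity was counted after filtration 1 h post-dose. Compounds were screened at 25 uM in duplicate, then retested as concentration series when active.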

Assay [13] deals with rat Serotonin Transporter (SERT), Slc6a4 (gene 25553) (UniProt P31652). The assay is described as follows: NVS_TR_rSERT: NovaScreen (NVS) Transporter Assay for rat Serotonin Transporter (SERT) (AID 2283375). Summed up:
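Steps: rat forebrain membranes dosed with chemical (25 uM duplicate primary; concentration series for actives); 1 h incubation; labelled ligand bound, filtered, counted by scintillation. Activity scored as signal loss vs DMSO.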

Assay [14] can be described thus: CCTE_Deisenroth_5AR_NBTE_donor: CCTE's 5alpha-reductase NanoBRET Target Engagement Assay […], Deisenroth Lab (AID 2284319; active = hit-call score of the fitted dose curve at least 0.9, where 1 is the maximum; inactive = score below 0.9). As to conditions: actives raise or lower the signal. A digest of the protocol:
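Donor NanoLuc luminescence at 460-20 nm is the read-out, serving artifact detection. Transiently expressed SRD5A2-NanoLuc in HEK293T; 5 h total chemical exposure, testosterone tracer added for the final 2 h; fitting bidirectional relative to DMSO baseline.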

Assay [15] in a line: CCTE_Deisenroth_5AR_NBTE_acceptor: CCTE's 5alpha-reductase NanoBRET Target Engagement Assay - Autofluorescence Screen, Deisenroth Lab (AID 2284321; active = hit-call score of the fitted dose curve at least 0.9, where 1 is the maximum; inactive = score below 0.9;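 note: compound fluorescence in the acceptor channel under 460 nm excitation flags autofluorescence artifacts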). As to conditions: actives raise or lower the signal. Summed up:
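Chemicals diluted to a nominal 100 uM in DMSO were scanned at 460 nm excitation. Samples were read in three independent runs (n=3). Gain or loss of acceptor signal was fitted relative to DMSO.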
(In general: In BRET a luciferase serves as donor, and the signal depends on an acceptor being close.)

Assay [16] relates to SRD5A2 (gene 6716). The assay is described as follows: CCTE_Deisenroth_5AR_NBTE_ratio: CCTE's 5alpha-reductase NanoBRET Target Engagement Assay - Ratio, Deisenroth Lab (AID 2284322; active = hit-call score of the fitted dose curve at least 0.9, where 1 is the maximum; inactive = score below 0.9). As to conditions: actives raise or lower the signal. A digest of the protocol: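 HEK293T cells transiently expressing an SRD5A2-NanoLuc fusion (20 h post-transfection) were exposed to test chemical (10 nM - 29.9 uM, 8 points) for 3 h, then testosterone tracer for a further 2 h. Acceptor/donor BRET ratio was fitted bidirectionally against DMSO baseline.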

The nature of assay [17]: CCTE_Mundy_HCI_Cortical_Synap_Neur_Matur_NeuriteSpotCountPerNeuriteLength: CCTE's Synaptogenesis and Neurite Maturation Assay in rat cortical cells for Neurite Spot Count per Neurite Length, Mundy Lab (AID 2284210; active = hit-call score of the fitted dose curve at least 0.9, where 1 is the maximum; inactive = score below 0.9). A digest of the protocol: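 Synaptophysin spots per unit neurite length, measured by automated imaging of MAP2/synaptophysin/Hoechst-stained neurons. Cultures from rat cortex received chemical at DIV 7 with media change through DIV 12; glial growth arrested by AraC at DIV 5; DMSO baseline.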

Assay [18] can be described thus: CCTE_Mundy_HCI_Cortical_Synap_Neur_Matur_BPCount: CCTE's Synaptogenesis and Neurite Maturation Assay in rat cortical cells for Branch Point Count, Mundy Lab (AID 2284211; active = hit-call score of the fitted dose curve at least 0.9, where 1 is the maximum; inactive = score below 0.9). Summed up: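 HCI read-out of branch points from MAP2/synaptophysin/Hoechst immunofluorescence; rat cortical cultures, AraC DIV 5, dosing DIV 7, fixed DIV 12; fit in positive direction vs DMSO baseline.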

Assay [19] is described as follows: CCTE_Mundy_HCI_Cortical_NOG_NeuriteCount: CCTE's Neurite Outgrowth Assay in rat cortical cells for Neurite Count, Mundy Lab (AID 2284212; active = hit-call score of the fitted dose curve at least 0.9, where 1 is the maximum; inactive = score below 0.9;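 note: cells fixed about two days after chemical exposure began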). A digest of the protocol:
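Rat cortical primary cells; compound added 2 h post-plating, 1/10 dilution of working solution. Anti-betaIII-tubulin/AF488 ICC; ArrayScan neurite count vs DMSO.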

A short description of assay [20]: CCTE_Mundy_HCI_Cortical_NOG_NeuriteLength: CCTE's Neurite Outgrowth Assay in rat cortical cells for Neurite Length, Mundy Lab (AID 2284213; active = hit-call score of the fitted dose curve at least 0.9, where 1 is the maximum; inactive = score below 0.9;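 note: neurites imaged about 48 to 50 h after chemical exposure began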). A digest of the protocol: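 First, rat primary cortical cells were plated and, 2 h later, given test chemical as a 1/10 dilution. Finally, βIII-tubulin immunostaining enabled automated imaging of neurite length.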

Sequence of human Opioid Receptor Mu (Opiate Mu), OPRM1 (gene 4988) (P35372 whole entry, looked up): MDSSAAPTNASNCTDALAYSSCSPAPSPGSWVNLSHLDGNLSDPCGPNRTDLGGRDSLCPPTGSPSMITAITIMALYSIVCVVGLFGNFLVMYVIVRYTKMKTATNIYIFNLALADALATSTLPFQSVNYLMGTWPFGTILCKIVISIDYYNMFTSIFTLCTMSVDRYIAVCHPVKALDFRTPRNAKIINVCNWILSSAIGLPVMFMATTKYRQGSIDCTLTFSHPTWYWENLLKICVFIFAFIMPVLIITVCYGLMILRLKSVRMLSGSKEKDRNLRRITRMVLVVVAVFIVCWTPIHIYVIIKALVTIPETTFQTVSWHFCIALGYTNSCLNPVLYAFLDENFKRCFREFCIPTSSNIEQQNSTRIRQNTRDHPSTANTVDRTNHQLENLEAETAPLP
Sequence of human Esterase Plasma (ES), BCHE (gene 590) (P06276 whole entry, looked up): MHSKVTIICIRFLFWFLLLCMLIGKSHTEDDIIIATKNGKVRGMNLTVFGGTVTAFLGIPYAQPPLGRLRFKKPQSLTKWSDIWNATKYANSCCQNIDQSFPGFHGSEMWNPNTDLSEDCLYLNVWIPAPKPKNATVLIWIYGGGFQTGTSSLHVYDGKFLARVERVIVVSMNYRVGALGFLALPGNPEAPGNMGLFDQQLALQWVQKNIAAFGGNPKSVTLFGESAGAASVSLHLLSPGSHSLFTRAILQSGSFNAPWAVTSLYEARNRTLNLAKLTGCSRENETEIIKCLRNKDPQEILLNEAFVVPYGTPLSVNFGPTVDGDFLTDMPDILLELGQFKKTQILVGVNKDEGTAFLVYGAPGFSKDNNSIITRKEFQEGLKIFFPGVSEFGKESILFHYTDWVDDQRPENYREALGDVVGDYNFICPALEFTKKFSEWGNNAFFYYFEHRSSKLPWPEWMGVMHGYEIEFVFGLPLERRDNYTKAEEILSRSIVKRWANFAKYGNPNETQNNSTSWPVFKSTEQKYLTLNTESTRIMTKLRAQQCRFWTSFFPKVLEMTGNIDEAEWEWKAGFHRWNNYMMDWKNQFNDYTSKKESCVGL
Sequence of guinea pig Sigma Receptor, Non-selective Binding, SIGMAR1 (gene 100135589) (Q60492 whole entry, looked up): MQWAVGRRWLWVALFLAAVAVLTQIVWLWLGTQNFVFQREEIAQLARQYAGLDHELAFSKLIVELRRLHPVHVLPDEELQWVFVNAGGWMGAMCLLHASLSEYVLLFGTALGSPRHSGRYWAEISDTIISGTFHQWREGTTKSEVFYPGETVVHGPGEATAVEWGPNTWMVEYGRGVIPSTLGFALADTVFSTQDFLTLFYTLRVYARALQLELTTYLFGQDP
Sequence of human CYP2D6, CYP2D6 (gene 1565) (P10635 whole entry, looked up): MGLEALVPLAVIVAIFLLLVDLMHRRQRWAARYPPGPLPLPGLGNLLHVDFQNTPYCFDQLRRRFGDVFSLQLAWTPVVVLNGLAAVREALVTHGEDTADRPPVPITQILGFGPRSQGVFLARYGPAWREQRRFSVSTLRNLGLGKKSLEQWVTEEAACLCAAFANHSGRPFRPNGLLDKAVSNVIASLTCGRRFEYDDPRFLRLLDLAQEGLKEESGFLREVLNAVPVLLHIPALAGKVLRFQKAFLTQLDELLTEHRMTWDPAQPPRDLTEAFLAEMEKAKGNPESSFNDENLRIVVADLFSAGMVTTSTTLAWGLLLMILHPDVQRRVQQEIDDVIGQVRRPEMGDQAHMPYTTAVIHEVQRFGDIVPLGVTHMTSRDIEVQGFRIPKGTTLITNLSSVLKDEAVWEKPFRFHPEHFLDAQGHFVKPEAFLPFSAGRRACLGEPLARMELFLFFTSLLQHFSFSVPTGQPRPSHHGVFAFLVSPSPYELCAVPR
Sequence of rat Adrenergic Receptor, Alpha 2 (Adra2), Non-selective Binding, Adra2a (gene 25083) (P22909 whole entry, looked up): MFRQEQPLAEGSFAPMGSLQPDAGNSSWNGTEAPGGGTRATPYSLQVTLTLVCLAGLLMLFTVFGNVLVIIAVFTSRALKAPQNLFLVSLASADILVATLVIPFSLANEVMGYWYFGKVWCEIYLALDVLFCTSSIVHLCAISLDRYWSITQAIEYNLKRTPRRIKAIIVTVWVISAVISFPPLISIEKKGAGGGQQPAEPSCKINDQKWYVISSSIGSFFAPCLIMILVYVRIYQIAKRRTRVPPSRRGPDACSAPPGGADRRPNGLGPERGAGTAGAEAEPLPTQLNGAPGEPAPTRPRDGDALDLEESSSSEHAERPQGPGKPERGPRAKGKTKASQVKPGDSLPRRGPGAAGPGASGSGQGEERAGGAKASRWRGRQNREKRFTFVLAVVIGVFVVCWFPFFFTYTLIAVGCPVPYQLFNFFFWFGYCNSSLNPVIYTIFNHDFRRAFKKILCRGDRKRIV
Sequence of rat Serotonin Transporter (SERT), Slc6a4 (gene 25553) (P31652 whole entry, looked up): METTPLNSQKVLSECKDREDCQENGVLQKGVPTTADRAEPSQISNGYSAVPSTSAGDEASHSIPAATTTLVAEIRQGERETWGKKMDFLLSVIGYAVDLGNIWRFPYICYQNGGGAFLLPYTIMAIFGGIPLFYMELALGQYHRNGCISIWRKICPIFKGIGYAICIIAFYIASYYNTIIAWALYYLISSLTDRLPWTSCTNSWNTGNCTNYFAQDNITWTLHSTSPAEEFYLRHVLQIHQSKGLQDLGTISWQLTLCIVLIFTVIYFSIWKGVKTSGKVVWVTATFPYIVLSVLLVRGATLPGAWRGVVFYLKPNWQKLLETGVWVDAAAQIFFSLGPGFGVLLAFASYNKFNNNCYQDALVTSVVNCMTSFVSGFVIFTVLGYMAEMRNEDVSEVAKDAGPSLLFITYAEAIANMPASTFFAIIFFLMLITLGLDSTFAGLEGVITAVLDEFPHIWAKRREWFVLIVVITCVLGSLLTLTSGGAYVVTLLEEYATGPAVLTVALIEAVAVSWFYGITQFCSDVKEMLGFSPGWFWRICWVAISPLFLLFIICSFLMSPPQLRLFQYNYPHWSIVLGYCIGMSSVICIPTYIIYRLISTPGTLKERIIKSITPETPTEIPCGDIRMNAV

For `CCO[Si](CCCN)(OCC)OCC`, the compound was called inactive in assay [1].

`O=C(C1CCCCC1)N1CC(=O)N2CCc3ccccc3C2C1` (stereo not given): in assay [2], the result was inactive.

For `CC[N+](CC)(CC(=O)Nc1c(C)cccc1C)Cc1ccccc1`, the half-maximal activity concentration (AC50) in [3] is 0.132 µM (active); in [4], 3.7 µM (active); in assay [5], 0.419 µM (active); in assay [6], 16.6 µM (active); in [8], 18.7 µM (active); in assay [9], 3.49 µM (active). In addition, the half-maximal activity concentration (AC50) in assay [10] was 7.02 µM (active); in assay [12] it was 12.7 µM (active). In addition, the result in assay [7], in [11] and in assay [13] was inactive.

With `O=C(O)/C=C\C(=O)O`, the compound was classed as inactive in assay [14], in [15] and in assay [16].

On to `CNCCC(Oc1ccc(C(F)(F)F)cc1)c1ccccc1` (stereo not given), for which the half-maximal activity concentration (AC50) in assay [17] was 12 µM (active); in assay [18], 6.57 µM (active); in assay [19], 14.7 µM (active); in [20], 12.2 µM (active).
